Bioassay records: PubChem, several laboratories
Cav3 T inh: Cav3.2 calcium influx blockers – cell-based, Fluo-4 calcium fluorescence, FDSS, MLSMR library, primary screen. Voltage-dependent T-type calcium channel subunit alpha-1H (Homo sapiens), O95180. Cav3.2-expressing cells; stronger effect = lower value. B-score at 10 µM. hit rate 4% among 100,000. AID 449739, 2010;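 active = single-dose well whose peak fluorescence ratio is a statistical outlier from its plate by either plate-standardised score or position-corrected B-score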
CYP2C19 inh: blockers of cytochrome P450 2C19 activity – biochemical, luminescence, ADME assay, primary screen. P33261. CYP2C19 Supersomes, luciferin-H EGE luminescence, 30 min. inhibition, % at 5 µM. hit rate 21% among 96,000. AID 778, 2007;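 active = CYP2C19 inhibition above a set limit at 5 µM in the primary screen, cut at about 50% in these data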
Target sequence (P33261 whole entry, looked up): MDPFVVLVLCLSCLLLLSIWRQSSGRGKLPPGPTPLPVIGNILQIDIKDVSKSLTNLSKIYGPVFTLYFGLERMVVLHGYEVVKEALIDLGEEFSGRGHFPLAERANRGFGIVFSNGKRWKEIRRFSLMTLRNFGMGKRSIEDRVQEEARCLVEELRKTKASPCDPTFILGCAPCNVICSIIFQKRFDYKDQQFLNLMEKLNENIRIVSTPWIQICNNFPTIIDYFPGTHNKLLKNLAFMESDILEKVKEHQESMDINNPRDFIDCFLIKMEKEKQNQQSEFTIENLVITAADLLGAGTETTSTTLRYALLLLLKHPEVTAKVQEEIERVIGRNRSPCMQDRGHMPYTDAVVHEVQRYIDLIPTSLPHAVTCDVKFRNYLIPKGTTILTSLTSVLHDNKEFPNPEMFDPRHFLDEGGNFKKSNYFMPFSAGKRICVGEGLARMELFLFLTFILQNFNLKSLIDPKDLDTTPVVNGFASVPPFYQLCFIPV
CYP2C9 inh: blockers of cytochrome P450 2C9 activity – biochemical, luminescence, ADME assay, primary screen; P11712; CYP2C9 Supersomes, luciferin-H conversion; inhibition, % at 5 µM; hit rate 20% among 96,000; AID 777, 2007;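 active = blocking of liver enzyme CYP2C9 beyond about 50% at 5 µM, limit read from the data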
CYP2C19 act: human CYP2C19 activators, primary screen, biochemical, luminescence. recombinant CYP2C19, luciferin-H EGE luminescence; stronger effect = higher value; 0 = fully inhibited enzyme, 1 = untreated enzyme. activation factor at 5 µM. 96,000 tested, under 10 active. AID 1025, 2008;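 active = activation factor of at least 2 at 5 µM in the primary screen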
CYP2C9 act: human CYP2C9 activators, primary screen, biochemical, luminescence | recombinant CYP2C9, luciferin-H conversion; stronger effect = higher value; factor 1 = untreated enzyme, 0 = blocked | activation factor at 5 µM | hit rate 1.4% among 96,000 | AID 1024, 2008;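 active = activation factor of 2 or more for CYP2C9 at a 5 µM dose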
Hits are given with their value; – = inactive; · = not tested or not shown. The list is not random: actives were taken first. Their share in the collection is about 27%.

SMILES | Cav3 T inh | CYP2C19 inh | CYP2C9 inh | CYP2C19 act | CYP2C9 act
CN(Cc1nc2ccccc2c(=O)[nH]1)CC(O)COCc1ccco1 (centres undefined) | – | – | – | – | –
Cn1c(/N=C/c2cccs2)nc2ccccc21 | 3 | – | – | – | –
Nc1nc(SCC(=O)N2CCc3ccccc32)[nH]c(=O)c1-c1ccccc1 | – | – | – | – | –
O=C(NCC1(c2ccccc2)CCCC1)C1(c2ccccc2)CCCC1 | -6.6 | · | · | · | ·
Cc1ccc(CCNC(=O)C2CCCN(S(=O)(=O)c3c(C)noc3/C=C/N(C)C)C2)cc1 (centres undefined) | – | – | 69 | – | –
CCC(C(=O)NC1CCCCC1)n1c(SCc2ccccc2F)nc2ccncc21 (centres undefined) | – | · | · | · | ·
COc1cccc(C(=O)NCCn2ccc3ccccc32)c1 | – | 79 | – | – | –
NC(=O)CSc1nc(-c2ccccc2Cl)ns1 | – | – | – | – | –
COc1ccccc1-c1nc(S(=O)(=O)c2ccc(Cl)cc2)c(N(C)C)o1 | – | – | – | – | –
Brc1ccccc1-c1nnc(CSc2nnnn2-c2ccccc2)o1 | – | 92.1 | – | – | –
Cn1c(=O)n(CC(=O)NC2CCCCC2)c(=O)c2ccccc21 | – | – | – | – | –
Cc1ccc(C(=O)CCNc2ccccc2)o1 | – | – | – | – | –
N#C/C(C(N)=O)=C1/CCc2ccccc2N1 | – | – | – | – | –
O=C(CSc1ccc2c(c1)OCCO2)Nc1ccc2c(c1)OCO2 | – | 99.6 | 92.4 | – | –
CC1(C)C(=O)OC(C(=O)c2ccccc2)C(C)(C)C1=O (centres undefined) | – | 91.3 | 58.3 | – | –
COC(=O)c1nc(-c2ccccc2)oc1N(C)C | – | – | – | – | 2.9
CCO[C@H]1OC(C(=O)O)=C[C@@H](C)[C@@H]1CCCO | – | · | · | · | ·
COC(=O)C(C(=O)OC)C(C)C(C(=O)OC)C(=O)OC | – | – | – | – | –
CCCn1c(SCC(=O)OCc2ccccc2)nc2c1c(=O)n(C)c(=O)n2C | – | – | – | – | –
CCc1c(C)c2ccc(OCC(=O)OC)cc2oc1=O | – | 58.8 | – | – | –
C/C(N)=C(/C#N)C(=O)CSc1nnc(Nc2ccccc2C)s1 | – | 60 | – | – | –
CCOC(=O)C1CCN(S(=O)(=O)c2cccc(-c3cn4cccnc4n3)c2)CC1 | – | – | – | – | –
Cc1ccc(-c2cc(C(F)F)n3ncc(C(=O)N4CCCc5ccccc54)c3n2)cc1 | – | · | · | · | ·
COc1ccc(-n2nnc3c(SCC(=O)NCC4CCCO4)ncnc32)cc1 (centres undefined) | · | – | – | – | –
CCOC(=O)c1cnn(-c2nc(-c3ccccc3)cs2)c1C(F)(F)F | – | – | 88 | – | –
SMILES | Cav3 T inh | CYP2C19 inh | CYP2C9 inh | CYP2C19 act | CYP2C9 act
CCCOC(=O)c1ccc(Oc2c(-c3ccc(OC)cc3O)n[nH]c2C)cc1 | – | – | 83.4 | – | –
CCOC(=O)c1sc(NC(=O)/C=C/c2cnn(C)c2C)c(C(=O)OCC)c1C | · | – | – | – | –
CCOC(=O)N1CCC(Nc2nc3ccccc3n3nnnc23)CC1 | · | – | 50.7 | – | –
Cc1ccc(NCc2nnc(SCC(=O)c3ccccc3)n2Cc2ccco2)c(C)c1 | – | 84 | 81 | – | –
O=C(NC1CCS(=O)(=O)C1)c1cnccn1 (centres undefined) | – | – | – | – | –
CCOc1nc(C)nc(NC(=O)NS(=O)(=O)c2ccccc2Cl)n1 | · | – | – | – | –
O=C(CCc1ccccc1)NC(=S)Nc1cc(C(F)(F)F)ccc1N1CCOCC1 | -5.7 | 88 | 93 | – | –
C=CCNC(=S)NNC(=O)CCC(O)CCCCC (centres undefined) | – | – | – | – | –
CC(C)CC(C(=O)NCc1ccccn1)N1C(=O)c2ccccc2C1=O (centres undefined) | – | 71 | – | – | –
Cc1ccc2nc(NC(=O)CN(C)S(=O)(=O)c3ccc(Br)s3)sc2c1 | · | – | – | – | –
c1csc(CNc2nc3ccccc3n2CCN2CCOCC2)c1 | – | – | 51 | – | –
Cc1cc(/C=C2\SC(=Nc3ccccc3)NC2=O)c(C)n1-c1ccc(S(N)(=O)=O)cc1 | – | – | 60 | – | –
O=[N+]([O-])c1cccc(S(=O)(=O)N2CCC(c3nc(-c4ccncc4)no3)CC2)c1 | – | – | 59.7 | – | –
CCOc1cc(S(=O)(=O)NC2CCCC2)ccc1Cl | – | – | – | – | –
Cc1ccc2nc(-c3ccccn3)cc(C(=O)NC3CCN(C)CC3)c2c1 | – | – | – | – | –
Fc1ccc(-n2nnc(-c3ccnc4ccccc34)n2)cc1 | – | · | · | · | ·
O=C(c1ccccc1)c1ccc(C(=O)N2CCN(c3ccc(F)cc3)CC2)o1 | – | 89 | 81 | – | –
Cc1c(NC(=O)C2Cc3ccccc3CN2C(=O)c2ccco2)c(=O)n(-c2ccccc2)n1C (centres undefined) | – | – | – | – | –
Cc1c(/C=N/n2cnnc2)c2ccccc2n1C | – | 77 | – | – | –
COCc1cc(C)n(CC(=O)Nc2ccccc2C(=O)OC)c(=O)c1C#N | – | – | – | – | –
COc1cc(OC)c(Cl)cc1N | – | – | – | – | –
COc1ccc(-c2[nH]ncc2-c2cnn(-c3ccccc3)c2)c(O)c1 | – | 69 | 82 | – | –
COc1ccc(-n2c(Cc3cccn3C)nnc2SCC(=O)Nc2ccc3c(c2)OCCO3)cc1 | -10 | – | – | – | –
COc1cc(-c2nnc(SCC(=O)/C(C#N)=C(\C)N)o2)cc(OC)c1OC | – | – | – | – | –
CC(C)C1Nc2ccc(S(N)(=O)=O)cc2C2C=CCC21 (centres undefined) | – | 69 | – | – | –
SMILES | Cav3 T inh | CYP2C19 inh | CYP2C9 inh | CYP2C19 act | CYP2C9 act
CCCn1c(SCC(=O)Nc2ccccc2N2CCCCC2)nc2c1c(=O)n(C)c(=O)n2C | -4.4 | 79 | 98 | – | –
COc1ccc(-c2cn3c(C)c(C(=O)Nc4ccncc4)sc3n2)cc1 | – | – | – | – | –
O=C(NCC1(c2ccccc2)CCCC1)C(=O)NCC1(c2ccccc2)CCCC1 | – | · | · | · | ·
CCCCCc1nc2ccccc2c(=O)n1N | – | 60 | – | – | –
O=C(O)c1cnc(-c2ccccc2)nc1Sc1ccccc1 | – | – | – | – | –
O=C(O)CCCCCCC1C(=O)NC(=O)N1CCC(O)C1CCCCC1 (centres undefined) | – | · | · | · | ·
CC(=O)NC(Cc1ccc(C(C)C)cc1)C(=O)NC1CCN(c2nc(C)cc(C)n2)CC1 (centres undefined) | – | 60.5 | – | – | –
COc1ccc(OC)c(-n2nnnc2SCC(=O)NCc2ccc3c(c2)OCO3)c1 | · | 81 | 60 | – | –
CC1CCCCC1NC(=S)Nc1ccc(SC(F)F)cc1 (centres undefined) | – | 61 | – | – | 2.3
